Laboratory results from PubChem BioAssay (NCATS).
Inconclusive results are not listed. Active and inactive are the calls of the source. Calls come from the whole dose curve; as a rule, active = well fitted inhibition curve with a large enough effect; inconclusive = small, poorly fitted or top-dose-only effect; inactive = flat fitted curve, though single readings scatter.

tested on: HACAT; assay: qHTS assay to identify novel small-molecules to repurpose for Merkel cell carcinoma treatment (AID 1296009); conditions: MCC and control cell lines, CellTiter-Glo viability, 72 h; at 44.8 µM (top of the series) unless noted; note: nearly all actives have a fitted effect of over 60% in size
Summary of the method: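 Cells exposed to NPC (8-point) and MIPE (11-point) compound dilutions for 72 hr at 37 degree celsius; viability read by CellTiter-Glo luminescence, normalized to no-cell and DMSO in-plate controls.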

Row | SMILES | outcome
1 | COc1ccc(/C=C/C(=O)O[C@@H]2[C@@H](O)[C@H](C)O[C@@H](OC3C4C=COC(O[C@@H]5O[C@H](CO)[C@@H](O)[C@H](O)[C@H]5O)C4C4(CO)OC34)[C@@H]2O)cc1OC (stereo partly specified) | inactive [at 17.4 µM]
2 | CC(=O)OCC1=C[C@H](O)[C@@H]2C(C(=O)O)=CO[C@@H](O[C@@H]3O[C@H](CO)[C@@H](O)[C@H](O)[C@H]3O)[C@H]12 | inactive [at 17.4 µM]
3 | COC(=O)[C@@]1(O)C=CC[C@@H]2[C@@]3(C)C[C@@H](c4ccoc4)OC(=O)[C@H]3CC[C@]21C | inactive
4 | O=C(NCC(=O)N1CC[C@H](NC2CCC(O)(c3ccc(-c4ncccn4)cn3)CC2)C1)c1cccc(C(F)(F)F)c1 (stereo partly specified) | inactive
5 | CC1=CC(=O)C2C(C)(C)CCCC2(C)C12CCC1(COC(=O)C1)O2 (stereo unspecified) | inactive
6 | CC(C)(O)C1CCC2(C)C3C(O)C4C(C13)C42CO (stereo unspecified) | inactive
7 | C[C@@H]1CC[C@]2(C)C(C[C@@H](O)[C@H](O)[C@]23CO3)[C@@]1(C)CCc1ccoc1 (stereo partly specified) | inactive
8 | O=C(O)C[C@H]1CCC(=O)[C@@H]1C/C=C\CCOC1OC(CO)C(O)C(O)C1O (stereo partly specified) | inactive
9 | C=CCc1ccc(O[C@@H]2O[C@H](CO)[C@@H](O)[C@H](O)[C@H]2O)c(OC)c1 | inactive
10 | CC1OC(OC2C(O)C(C(=O)O)OC(OC3CCC4(C)C(CCC5(C)C4C=CC4=C6CC(C)(C)CC(O)C6(C)CCC45C)C3(C)C)C2OC2OCC(O)C(O)C2O)C(O)C(O)C1O (stereo unspecified) | inactive [at 9.27 µM]
11 | C[C@H]1[C@H](C)CC[C@]2(C(=O)O)CC[C@]3(C)C(=CC[C@@H]4[C@@]5(C)C[C@@H](O)[C@H](O)[C@@](C)(CO)[C@@H]5CC[C@]43C)[C@H]12 | inactive
